Reference: PubChem BioAssay (NCATS)
“And” between values parts separate entries of the source, which are not always exact repeats. Equal entries are not always repeated. Results filed as inconclusive are left out. The source made the active and inactive calls. Unless noted, calls come from the whole dose curve.

Legend:
[1] = target: Bile acid receptor (Homo sapiens) (UniProt Q96RI1); experiment: qHTS assay for small molecule agonists of farnesoid X receptor signaling (AID 588527); settings: HEK293T FXR-UAS-bla, beta-lactamase ratio, 16 h; stronger effect = higher value;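 note: series mostly up to about 77 µM; 0% = vehicle basal and 100% = reference agonist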
Chain of Bile acid receptor (Homo sapiens) (Q96RI1 whole entry, looked up): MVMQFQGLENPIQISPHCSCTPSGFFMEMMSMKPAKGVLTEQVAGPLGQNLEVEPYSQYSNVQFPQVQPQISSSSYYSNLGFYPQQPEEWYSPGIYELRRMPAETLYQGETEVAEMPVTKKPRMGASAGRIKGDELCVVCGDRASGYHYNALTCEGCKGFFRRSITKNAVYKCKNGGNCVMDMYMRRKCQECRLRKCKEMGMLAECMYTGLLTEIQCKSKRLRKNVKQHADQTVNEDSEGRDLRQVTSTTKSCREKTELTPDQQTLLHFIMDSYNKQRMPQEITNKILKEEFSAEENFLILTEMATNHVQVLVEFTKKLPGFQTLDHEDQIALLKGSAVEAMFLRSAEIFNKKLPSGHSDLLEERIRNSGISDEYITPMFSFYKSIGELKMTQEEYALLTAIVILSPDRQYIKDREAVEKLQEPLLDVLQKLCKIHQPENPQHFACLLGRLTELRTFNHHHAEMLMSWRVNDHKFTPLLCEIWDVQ
In short: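 Read-out: beta-lactamase reporter fluorescence with CCF4 substrate in GeneBLAzer FXR-UAS-bla HEK293T cells, after 16 h compound exposure at 37 C. Response scaled between DMSO basal (0%) and chenodeoxycholic acid at 100 uM (100%).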

[2] = target: Estrogen receptor (Homo sapiens) (UniProt P03372); experiment: qHTS assay for small molecule agonists of estrogen receptor alpha signaling (AID 588514);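 note: 0% = vehicle only and 100% = reference agonist; nearly all actives have a fitted effect of over 70% in size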
Chain of Estrogen receptor (Homo sapiens) (P03372 whole entry, looked up): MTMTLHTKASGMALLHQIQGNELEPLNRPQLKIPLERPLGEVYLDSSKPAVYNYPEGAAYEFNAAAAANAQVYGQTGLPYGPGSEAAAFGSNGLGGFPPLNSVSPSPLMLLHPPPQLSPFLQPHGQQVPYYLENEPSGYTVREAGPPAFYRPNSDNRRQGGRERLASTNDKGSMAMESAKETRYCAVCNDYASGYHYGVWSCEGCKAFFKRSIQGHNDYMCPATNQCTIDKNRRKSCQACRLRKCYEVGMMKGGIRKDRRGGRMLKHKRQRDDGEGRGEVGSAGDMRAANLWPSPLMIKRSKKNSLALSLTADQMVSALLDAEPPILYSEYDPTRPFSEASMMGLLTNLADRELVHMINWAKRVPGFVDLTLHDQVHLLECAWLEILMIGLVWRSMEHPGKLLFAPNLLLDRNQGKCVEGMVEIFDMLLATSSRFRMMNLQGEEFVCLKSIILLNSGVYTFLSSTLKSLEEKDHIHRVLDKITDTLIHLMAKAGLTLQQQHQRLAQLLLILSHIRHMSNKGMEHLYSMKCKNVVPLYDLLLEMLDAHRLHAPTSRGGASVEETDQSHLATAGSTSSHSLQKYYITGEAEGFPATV
In short: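 Reporter-gene assay. […] controls beta-lactamase in HEK 293 GripTite cells; after 18 hrs with compound, CCF4 substrate is added for 2 hrs and fluorescence is read.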

[3] = target: Glucocorticoid receptor (Homo sapiens) (UniProt P04150); experiment: qHTS assay for small molecule antagonists of glucocorticoid receptor signaling (AID 588533; active = well fitted inhibition curve with a large enough effect in the signal ratio, with a control signal flat, not every such curve was filed as active; the % refers to the signal ratio;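 note: cells stimulated with 2 nM dexamethasone as agonist; % is set by controls: 0 for no effect and ±100 for the full control effect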)
Chain of Glucocorticoid receptor (Homo sapiens) (P04150 whole entry, looked up): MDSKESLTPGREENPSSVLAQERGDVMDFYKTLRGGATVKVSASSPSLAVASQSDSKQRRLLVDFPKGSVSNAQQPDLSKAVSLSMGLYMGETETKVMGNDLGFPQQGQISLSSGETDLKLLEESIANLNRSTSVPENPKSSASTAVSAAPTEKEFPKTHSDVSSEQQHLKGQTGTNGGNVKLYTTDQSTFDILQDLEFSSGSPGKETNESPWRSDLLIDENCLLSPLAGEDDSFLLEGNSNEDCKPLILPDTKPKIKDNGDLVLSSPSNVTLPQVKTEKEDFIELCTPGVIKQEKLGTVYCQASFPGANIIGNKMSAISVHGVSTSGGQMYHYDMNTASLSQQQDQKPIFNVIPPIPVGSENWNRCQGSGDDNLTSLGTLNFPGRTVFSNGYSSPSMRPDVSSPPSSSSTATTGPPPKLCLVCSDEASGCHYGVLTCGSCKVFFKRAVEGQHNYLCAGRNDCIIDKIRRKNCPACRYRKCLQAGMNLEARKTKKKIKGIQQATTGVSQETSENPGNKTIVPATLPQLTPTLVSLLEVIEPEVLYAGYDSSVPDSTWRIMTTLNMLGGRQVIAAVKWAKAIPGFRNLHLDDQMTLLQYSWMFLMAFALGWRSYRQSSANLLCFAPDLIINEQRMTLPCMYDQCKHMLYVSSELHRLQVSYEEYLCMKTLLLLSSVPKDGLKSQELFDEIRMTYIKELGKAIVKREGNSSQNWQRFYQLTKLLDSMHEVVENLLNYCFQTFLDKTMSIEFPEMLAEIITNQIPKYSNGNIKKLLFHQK
In short: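 Antagonist-mode qHTS: compound titrations added to GRE-bla HeLa cells, then dexamethasone 2 nM final; 18 h, 37 C. CCF4 FRET fluorescence normalized to dexamethasone and DMSO; IC50 from Hill fit.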

[4] = target: Peroxisome proliferator-activated receptor delta (Homo sapiens) (UniProt Q03181); experiment: qHTS assay for small molecule agonists of peroxisome proliferator-activated receptor delta signaling (AID 588534);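 note: 0% = DMSO basal wells and 100% = positive control agonist at 10 µM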
Chain of Peroxisome proliferator-activated receptor delta (Homo sapiens) (Q03181 whole entry, looked up): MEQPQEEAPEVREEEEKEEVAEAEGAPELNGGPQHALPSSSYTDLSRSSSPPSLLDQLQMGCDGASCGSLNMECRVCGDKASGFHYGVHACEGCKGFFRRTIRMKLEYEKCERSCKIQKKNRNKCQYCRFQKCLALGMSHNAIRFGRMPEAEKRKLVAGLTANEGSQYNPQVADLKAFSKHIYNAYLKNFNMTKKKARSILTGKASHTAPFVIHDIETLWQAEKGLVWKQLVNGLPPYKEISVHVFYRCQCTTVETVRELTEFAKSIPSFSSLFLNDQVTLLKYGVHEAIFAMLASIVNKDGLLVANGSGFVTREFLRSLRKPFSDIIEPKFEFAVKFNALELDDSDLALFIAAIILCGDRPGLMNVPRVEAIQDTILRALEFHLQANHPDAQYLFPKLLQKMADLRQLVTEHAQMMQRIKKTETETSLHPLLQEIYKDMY
In short: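 Reporter cells were plated and held 5 hrs at 37 C before compounds were added. After 18 hrs at 37 C, CCF4 dye was loaded for 2 hrs at RT and fluorescence measured.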

[5] = target: Glucocorticoid receptor (Homo sapiens) (UniProt P04150); experiment: qHTS assay for small molecule agonists of glucocorticoid receptor signaling (AID 588532; active = well fitted curve in the direction sought with a large enough effect in the signal ratio, with a control signal flat; the % refers to the signal ratio;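 note: 100% = dexamethasone at 0.1 µM and 0% = DMSO only wells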); settings: HeLa MMTV-bla, beta-lactamase ratio, agonist, 18 h; stronger effect = higher value; percent of dexamethasone control, DMSO zero
In short: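 MMTV-bla HeLa beta-lactamase reporter cells in 1% charcoal/dextran FBS medium, compounds up to 92 uM for 18 h at 37 C, CCF4 readout; normalized to 0.1 uM dexamethasone (100%), EC50 and efficacy from Hill fits.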

[6] = qHTS assay for small molecule antagonists of peroxisome proliferator-activated receptor delta signaling (AID 588535; active = well fitted inhibition curve with a large enough effect in the signal ratio, with a control signal flat, not every such curve was filed as active; the % refers to the signal ratio;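 for max response: cells co-treated with a PPAR-delta agonist as stimulator during compound exposure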); settings: HEK293T PPARd-UAS-bla, beta-lactamase FRET ratio, 18 h; 460 nm channel
In short: (§1)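 Cells were seeded at 4000 per well in assay medium containing 2% charcoal/dextran FBS and held 5 hrs at 37 C. Compounds were then added for 18 hrs. CCF4 substrate was applied for 2 hrs at room temperature before fluorescence reading.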

[7] = target: Peroxisome proliferator-activated receptor delta (Homo sapiens) (UniProt Q03181); experiment: as above
In short: as §1

[8] = target: Peroxisome proliferator-activated receptor gamma (Homo sapiens) (UniProt P37231); experiment: qHTS assay for small molecule agonists of peroxisome proliferator-activated receptor gamma signaling (AID 588536; active = well fitted curve in the direction sought with a large enough effect in the signal ratio, with a control signal flat, not every such curve was filed as active; the % refers to the signal ratio;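 note: 0% = DMSO basal wells and 100% = rosiglitazone at 2 µM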)
Chain of Peroxisome proliferator-activated receptor gamma (Homo sapiens) (P37231 whole entry, looked up): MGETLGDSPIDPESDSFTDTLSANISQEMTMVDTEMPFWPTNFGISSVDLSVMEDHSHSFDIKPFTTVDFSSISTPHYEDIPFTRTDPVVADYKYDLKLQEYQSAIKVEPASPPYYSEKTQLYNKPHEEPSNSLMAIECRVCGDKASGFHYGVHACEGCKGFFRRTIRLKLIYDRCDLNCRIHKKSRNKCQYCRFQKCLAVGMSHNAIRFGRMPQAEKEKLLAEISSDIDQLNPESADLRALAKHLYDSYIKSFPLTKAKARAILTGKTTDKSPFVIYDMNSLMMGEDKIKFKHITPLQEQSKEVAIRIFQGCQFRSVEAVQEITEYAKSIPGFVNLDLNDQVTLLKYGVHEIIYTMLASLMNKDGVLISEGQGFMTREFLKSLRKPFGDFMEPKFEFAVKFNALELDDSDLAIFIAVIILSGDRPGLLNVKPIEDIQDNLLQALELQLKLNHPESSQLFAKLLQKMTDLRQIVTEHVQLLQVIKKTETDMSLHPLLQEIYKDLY
In short: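 Test agents, titrated, stimulated HEK293 UAS-bla cells overnight (16 h, 37 C). Substrate CCF4 was then added for two hours at room temperature before fluorescence reading.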

[9] = target: Bile acid receptor (Homo sapiens) (UniProt Q96RI1); experiment: qHTS assay for small molecule antagonists of farnesoid X receptor signaling (AID 588526); note: % is set by controls: 0 for no effect and ±100 for the full control effect
In short: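 Antagonist mode: titrated compounds tested against chenodeoxycholic acid stimulation (normalized to 50 uM CDCA and DMSO) in GeneBLAzer HEK293T cells for 16 h. Beta-lactamase read by CCF4 fluorescence; IC50 from Hill fits.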

[10] = target: Androgen receptor (Homo sapiens) (UniProt P10275); experiment: qHTS assay for small molecule antagonists of androgen receptor signaling (AID 588516; active = well fitted curve in the direction sought with a large enough effect in the signal ratio, with a control signal flat, not every such curve was filed as active; the % refers to the signal ratio; note: % is set by controls: 0 for no effect and ±100 for the full control effect)
Chain of Androgen receptor (Homo sapiens) (P10275 whole entry, looked up): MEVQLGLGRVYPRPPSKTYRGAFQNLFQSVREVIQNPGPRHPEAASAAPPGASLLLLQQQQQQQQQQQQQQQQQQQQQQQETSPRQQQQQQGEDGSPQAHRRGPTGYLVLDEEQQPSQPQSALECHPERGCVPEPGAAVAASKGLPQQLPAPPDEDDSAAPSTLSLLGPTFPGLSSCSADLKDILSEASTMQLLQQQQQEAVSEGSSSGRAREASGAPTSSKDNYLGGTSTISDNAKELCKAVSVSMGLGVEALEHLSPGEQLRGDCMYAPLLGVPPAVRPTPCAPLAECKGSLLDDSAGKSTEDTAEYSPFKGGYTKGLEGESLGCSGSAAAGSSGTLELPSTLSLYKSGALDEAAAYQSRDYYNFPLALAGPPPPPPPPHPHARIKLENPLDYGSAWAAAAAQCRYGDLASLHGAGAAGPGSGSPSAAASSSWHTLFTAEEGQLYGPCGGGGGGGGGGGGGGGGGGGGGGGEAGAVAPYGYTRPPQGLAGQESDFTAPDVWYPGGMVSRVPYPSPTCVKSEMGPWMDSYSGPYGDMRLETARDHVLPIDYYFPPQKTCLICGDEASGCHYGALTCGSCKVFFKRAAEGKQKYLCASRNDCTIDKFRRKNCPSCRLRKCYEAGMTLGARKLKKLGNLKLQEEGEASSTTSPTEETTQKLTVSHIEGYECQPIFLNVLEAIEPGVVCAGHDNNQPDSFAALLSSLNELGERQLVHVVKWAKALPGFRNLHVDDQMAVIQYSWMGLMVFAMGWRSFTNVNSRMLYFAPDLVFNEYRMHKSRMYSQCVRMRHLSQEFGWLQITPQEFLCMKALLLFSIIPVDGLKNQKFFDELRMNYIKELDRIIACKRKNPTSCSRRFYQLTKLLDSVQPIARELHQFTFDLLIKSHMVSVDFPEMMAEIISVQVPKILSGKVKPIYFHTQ
In short: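 Compounds tested in titration against 10 nM R1881 in AR-responsive bla reporter HEK 293 cells; CCF4 fluorescence (460/530 nm) after 16 h exposure gave IC50 and efficacy.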

C1=CC2C3C=CC(C3)C2C1 (stereo not drawn)
inactive: activation [1] -0.353%

Nc1ccc(Cl)cc1
inactive: outcome [2] | Potency [3] | outcome [4]

C1CCC(NC2CCCCC2)CC1
inactive: outcome [2] | activation [5] 3.43% and -1% and -4.74% | Potency [3] | outcome [4] | Potency [7] | outcome [8]
10% and 0.455%: max response [6]

Nc1ccc(Sc2ccc(N)cc2)cc1
inactive: outcome [9] | activation [1] -1.33% | activation [5] 8.24% and -4.53% | Potency [3] | outcome [4] | outcome [8]

Nc1ccc(N=Nc2ccccc2)cc1
inactive: outcome [9] | activation [1] -11.4% | activation [5] -2.94% | Potency [3] | outcome [4] | Potency [7] | outcome [8]
4.67%: max response [6]

CC(C)Oc1cccc(NC(=O)c2ccccc2C(F)(F)F)c1
inactive: outcome [2] | activation [5] -4.03% | Potency [3] | outcome [4]

Cc1cc(O)ccc1Cl
44.7%: max response [6]
inactive: outcome [2] | outcome [9] | activation [1] 1.93% | Potency [3] | outcome [4] | Potency [7] | outcome [8]

O=C(O)CCCOc1ccc(Cl)cc1Cl
inactive: Potency [10]

O=C(Nc1ccccc1-c1ccc(Cl)cc1)c1cccnc1Cl
inactive: outcome [2] | activation [5] -16.1% | Potency [3] | outcome [4] | outcome [8]

COC(C)(C)CCCC(C)C/C=C/C(C)=C/C(=O)OC(C)C (stereo not drawn)
inactive: Potency [10] | outcome [8]

CCCN(CCC)c1c([N+](=O)[O-])cc(S(N)(=O)=O)cc1[N+](=O)[O-]
53.5%: max response [6]
inactive: outcome [2] | outcome [9] | activation [1] -1% | activation [5] -3.33% | outcome [4] | Potency [7]

c1cc2ccc3cccc4ccc(c1)c2c34
50.8% and 2.37%: max response [6]
inactive: outcome [2] | Potency [10] | activation [1] -4.41% and -1.09% | activation [5] 1.46% and -7.46% | Potency [3] | outcome [4] | Potency [7] | outcome [8]

Clc1cnc(Oc2ccc(Oc3ncc(Cl)cc3Cl)cc2)c(Cl)c1
inactive: outcome [9] | activation [1] 0.177% | activation [5] -2.42% | Potency [3] | outcome [4] | Potency [7]
17%: max response [6]
